The campaign covered roughly 340,000 compounds. About 3,300 (0.97%) were called active. About 9% were inconclusive and are not listed. Calls come from the whole dose curve; as a rule, active = well fitted inhibition curve with a large enough effect; inconclusive = small, poorly fitted or top-dose-only effect, or effect the other way; inactive = flat fitted curve, though single readings scatter. This is one part of the list.
assay: qHTS Assay for Modulators of miRNAs and/or Inhibitors of miR-21; settings: HeLa miR-21-FLuc reporter, luciferase luminescence, 48 h; actives lower the signal; note: nearly all actives have a fitted effect of over 55% in size
Procedure, shortened: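 Using DMEM plus 10% FBS, HeLa miR-21-FLuc cells are incubated with test compounds (final up to about 40uM) for 48 hours; firefly luciferase signal is then imaged following reagent-mediated lysis.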
Potency is the fitted concentration of half-maximal effect.

Potency, active:
Nc1nc2c(-c3ccc(Br)cc3)nnn2c2ccccc12 0.261 µM
O=c1cc(CNc2ccc(Br)cc2)nc2sccn12 18.5 µM
CCc1ccc2oc(-c3cc(N)cc(C)c3O)nc2c1 2.93 µM
Cc1c(C(=O)NC2CCOC2)oc2c(F)cccc12 (configuration not stated) 5.85 µM
CN(C)c1ccc(-c2nnc(-c3cccnc3)o2)cc1 1.31 µM
CCOc1ccc(Nc2nc(-c3cccnc3)cs2)cc1 0.585 µM
Cc1ccc2nc(N3C(=O)C(O)=C(C(=O)c4ccco4)C3c3cccs3)sc2c1 (configuration not stated) 5.21 µM
O=C1/C(=C/c2cccs2)CCC/C1=C\c1cccs1 1.65 µM
O=c1cc(-c2ccc3c(c2)OCCO3)oc2ccc(Cl)cc12 0.185 µM
CN1CCN(c2nc(-c3cc4ccccc4o3)cs2)CC1 5.21 µM
Nc1c(-c2cccc([N+](=O)[O-])c2)nc2ccccn12 5.85 µM
CCSc1nnc(NC(=O)c2ccccc2)s1 1.31 µM
CC1=NN(C(N)=S)C(=O)C1N=Nc1cccc(Cl)c1 (configuration not stated) 7.36 µM
O=C(CCCOc1ccc(Cl)cc1Cl)Nc1ccccn1 11.7 µM
COc1ccc(-c2csc(N=C(N)N)n2)cc1 8.26 µM
COc1ccc(/C=N/NC(=O)c2ccoc2C)cc1O 6.56 µM
Cc1cccc(NC(=S)NNC(=O)c2csc(C)c2)c1 2.93 µM
Cc1ccc(OCC(=O)Nc2ccc3c(c2)OCO3)c([N+](=O)[O-])n1 7.36 µM
O=C(CSc1nc2ccccc2o1)c1cc2ccccc2oc1=O 14.7 µM
CC(=O)c1ccc(OCc2cc(C(=O)N3CCOCC3)no2)cc1 18.5 µM
Cc1ccc(SCC(=O)Nc2ccc3c(c2)OCCO3)cc1 1.65 µM
O=C(O)c1ccc(N/N=C/c2ccc(-c3ccccc3Cl)o2)cc1 0.293 µM
Cn1nnc(NC(=O)c2ccc3ccccc3c2)n1 14.7 µM
Cc1ccc(N(CC(=O)Nc2ccc3c(c2)OCCO3)S(C)(=O)=O)cc1 10.4 µM
COc1ccc(N=Nc2ccc3ccccc3c2)c(O)c1 0.233 µM
Cc1ccc(Nc2nc(C3CC3)cs2)cc1 1.65 µM
COc1cc(C2Nc3ccccc3C(=O)N2c2ccc(Cl)cc2)c(Cl)cc1OCC(=O)O (configuration not stated) 2.33 µM
Cc1cc(C)n2nc(SCCOc3ccccc3)nc2n1 7.36 µM
O=C(CSc1ccc(-c2ccccc2)nn1)Nc1ccc2c(c1)OCCO2 8.26 µM
O=C(CC1CS(=O)(=O)CC1CC(=O)Nc1ccc2c(c1)OCCO2)Nc1ccc2c(c1)OCCO2 (configuration not stated) 7.36 µM
CCOc1ccc(C2=NNC(c3cccs3)=Nc3ccc(OC)cc32)cc1OCC 18.5 µM
CCc1ccccc1NC(=O)CSc1nc(C)c(C(=O)Nc2ccccc2)c(-c2ccc(Cl)cc2)c1C#N 23.3 µM
COc1ccc(NC(=O)c2cc3ccccc3o2)c(OC)c1 0.585 µM
Cc1ccc(S(=O)(=O)/N=C(/NNC(=O)c2cccc(Cl)c2)c2ccccc2)cc1 1.85 µM
Clc1cccc(Cl)c1CSc1nnc2ccccn12 16.5 µM
CC(C)Oc1cccc(C(=O)NC2=NCCS2)c1 3.69 µM
N#Cc1ccc(-c2csc(NC3=NCCCCC3)n2)cc1 6.56 µM
Cc1cccc(NC(=S)NNC(=O)c2ccc3c(c2)OCO3)c1 0.464 µM
CCC(C)c1ccc(OCc2ccc(C(=O)O)o2)cc1 (configuration not stated) 0.233 µM
Cc1cc(N)n2ncc(-c3ccccc3)c2n1 3.29 µM
c1ccc(-c2csc(Nc3ncccn3)n2)cc1 0.208 µM
O=C1NCC2=C1C(c1ccccc1)Nc1ccccc1N2 (configuration not stated) 14.7 µM
CC1=NN(C(N)=S)C(=O)C1N=Nc1ccc(C)c(Br)c1 (configuration not stated) 1.47 µM
COc1ccc(N/C=C\C(=O)c2ccc3c(c2)OCO3)cc1OC 14.7 µM
COc1ccccc1NC(=O)c1cc2ccc3cccnc3c2[nH]1 2.33 µM
CN(C)CCCNC(=O)c1ccc(/C=N/O)nc1 1.85 µM
CC(=O)N(c1nnc(-c2cccc(C)c2)s1)C1CCCC1 8.26 µM
Cc1nn(-c2ccc(Br)cc2)c(=O)c2ccccc12 2.93 µM
Cc1c(-c2nc(-c3ccc(C(F)(F)F)cc3)no2)n(C)oc1=O 0.293 µM
CCOc1ccc(/C=C/C2=NNC(=O)CC2)cc1 5.85 µM
O=C(O)CC/C(=N/NC(=O)c1cccs1)c1ccccc1 2.07 µM
C/C(=N\NC(=O)c1cccs1)C(C)(C)C 4.65 µM
CCOc1ccc2c(c1)C(c1ccc(C)cc1)=NNC(c1ccc(C)cc1)=N2 8.26 µM
Nc1ccccc1C(=O)NNC1=C(C(=O)C(F)(F)F)CCC1 5.21 µM
Cc1nn(-c2ccc3ccccc3c2)c(=O)c2ccccc12 2.93 µM
CN(C)c1ccc(/C=N\Nc2ccccn2)cc1 0.521 µM
CC(C)(C)c1ccc(SCCc2cccnc2)cc1 8.26 µM
Cc1ccc(-c2nn(-c3ccccc3)cc2CO)o1 1.47 µM
Cc1ccc(NC(=O)c2ncn(-c3ccccc3)n2)cc1Cl 3.29 µM
O=C(Nc1ccc2oc(-c3ccccc3)nc2c1)c1ccccc1F 1.31 µM
CCOC(=O)c1cnc(SCCc2ccccc2)nc1N 1.65 µM
CCOC(=O)c1cnc2c(-c3ccccc3)cnn2c1C 0.927 µM
Nn1c(SCc2ccccc2)nc2ccccc21 4.14 µM
COc1cc(/C=C2/C(=O)ON=C2C)ccc1OCc1cccc(F)c1 10.4 µM
CCOc1ccc2nc(SCC(=O)N(C)C)[nH]c2c1 7.36 µM
COc1ccc(-c2cc(C)nc3c(-c4ccccc4)cnn23)cc1 0.233 µM
CCOC(=O)COc1ccccc1C1Nc2ccccc2C(=O)N1c1cccc(Cl)c1 (configuration not stated) 5.85 µM
O=C(CCCC(=O)c1ccc(F)cc1)c1ccc(F)cc1 3.29 µM
O=C(Nc1cccc(F)c1)Nc1ccc2c(c1)CCC2 0.736 µM
C#Cc1cccc(NC(=O)CSc2nnc(-c3ccc(C(F)(F)F)cn3)o2)c1 4.14 µM
Nc1nccc(/C=C/c2ccc(Cl)cc2)n1 2.07 µM
Cc1ccccc1C(=O)O/N=C(\N)c1ccncc1 6.56 µM
O=c1cc(-c2ccc(O)cc2)oc2ccccc12 7.36 µM
CCn1c(C)cc(/C=C2/SC(=O)N(C(C)C(=O)OC)C2=O)c1C (configuration not stated) 2.07 µM
O=C(NC(=O)c1ccc(Cl)cc1)OC1CCCCC1 16.5 µM
Cc1cc(C)cc(N(CC(=O)Nc2ccc(-c3nc4ccc(C)cc4s3)cc2)S(C)(=O)=O)c1 3.29 µM
Cc1cc(C(=O)Nc2ccccc2)oc(=O)c1 6.56 µM
COc1ccc(NC(=O)CSc2ccccc2)c([N+](=O)[O-])c1 7.36 µM
Cc1ccc(-c2cc3nc(C)cc(C)n3n2)cc1 3.69 µM
C=CCOc1ccc2c(OC)c3ccoc3nc2c1OC 13.1 µM
Cc1cc2nc(-c3cccc(NC(=O)COc4ccc(C(C)C)cc4)c3)oc2cc1C 0.369 µM
CCOc1ccc2nc(C(=O)N3CCCC(C)C3)sc2c1 (configuration not stated) 3.29 µM
COc1ccccc1NC(CC(=O)c1ccccc1)C(=O)OCC(=O)c1ccc(C)c(C)c1 (configuration not stated) 1.04 µM
CCS(=O)(=O)c1ccc2oc(Nc3ccccc3Br)nc2c1 2.07 µM
O=C(c1ccc(-c2ccc([N+](=O)[O-])cc2)o1)N1CCCCC1 1.85 µM
O=C(Nc1ccc2c(c1)CCC2)c1ccc(Br)s1 0.261 µM
Nc1ccc2nc3c(=O)n(C4CCCCC4)c(=O)[nH]c3nc2c1 14.7 µM
O=C(N/N=C/c1cn(-c2ccccc2)nc1-c1cc2ccccc2o1)c1ccccc1Br 0.927 µM
COc1ccc(-c2c(C)nn(-c3ccccc3)c2N)cc1 5.21 µM
Cc1nn(C(=O)c2cccs2)c(N)c1-c1ccccc1 5.21 µM
Cc1ccc(C(=O)Cc2nnc(C)s2)cc1 4.14 µM
COc1ccc(C(=O)Nc2nnc(SCC(=O)Nc3ccc(NC(C)=O)cc3)s2)c(OC)c1 0.0656 µM
Cc1ccc(Cl)c(OCC(=O)Nc2cccnc2)c1 3.29 µM
Clc1ccccc1OCc1nnc(-c2ccccc2Br)o1 4.65 µM
O=C(Nc1ncc(Cc2cccc(Cl)c2Cl)s1)C1CCCO1 (configuration not stated) 7.36 µM
O=C(N/N=C/c1ccccc1F)NC1CCCCC1 10.4 µM
CCn1c(C)nc2cc(C(=O)NNC(=S)Nc3ccccc3OC)ccc21 14.7 µM
COc1ccc(C(=O)N[C@H](C(=O)Nc2nc3c(s2)CCCC3)C(C)C)cc1 2.93 µM
Cc1ccc2oc(-c3ccc(C)c(NC(=S)NC(=O)c4cccs4)c3)nc2c1 0.521 µM
Cc1ccccc1-c1nnc(SCc2ccccc2)o1 5.21 µM
CCS(=O)(=O)N1Cc2ccccc2CC1C(=O)Nc1nccs1 (configuration not stated) 14.7 µM
Cn1c(SCc2c(F)cccc2Cl)nnc1-c1cnccn1 4.14 µM
C#CCNC(=O)/C=C/c1ccc(C)cc1 8.26 µM
NC(=O)c1sc2nc(-c3ccco3)ccc2c1N 14.7 µM
O=C(NC1CC(=O)c2sccc21)c1ccc(Cl)cc1Cl (configuration not stated) 13.1 µM
C/C(CC(=O)NCc1ccccc1Cl)=N/NC(=O)c1ccccn1 8.26 µM
CCOC(=O)c1ccc2c(c1)nc(-c1ccccn1)n2CC 1.65 µM

— PubChem BioAssay AID2289 (National Center for Advancing Translational Sciences (NCATS), 2010)
